A short description of test [1]: NCI Yeast Anticancer Drug Screen. Data for the rad50 strain (AID 155).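 Also: 0% = growth of vehicle-only cultures of the same strain.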 As to conditions: S. cerevisiae rad50 strain growth inhibition, active compounds read high; at 50.0 µM unless noted. The gist of the method:
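Cells are treated with compound, grown, and their growth is then scored against vehicle-only cultures of the same repair-deficient yeast strain.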

The nature of test [2]: NCI Yeast Anticancer Drug Screen. Data for the mec2-1 strain (AID 157). As to conditions: S. cerevisiae mec2-1 strain, active compounds read high; at 50.0 µM unless noted. The method, boiled down: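 Mutant yeast (mec2-1) grown with compound; growth inhibition relative to vehicle control reported.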
A short description of test [3]: NCI Yeast Anticancer Drug Screen. Data for the sgs1 mgt1 strain (AID 161).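 Also: 0% = growth of cultures given vehicle only.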 The conditions noted are these: S. cerevisiae sgs1 mgt1 strain, active compounds read high; at 50.0 µM unless noted. The gist of the method: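 This yeast growth screen uses a strain with defined DNA-repair lesions; compound-treated growth is compared with vehicle-treated growth.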
Test [4] is described as follows: NCI Yeast Anticancer Drug Screen. Data for the cln2 rad14 strain (AID 165).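 Also: 0% = growth equal to vehicle treated cultures.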 The conditions noted are these: S. cerevisiae cln2 rad14 strain, active compounds read high; at 50.0 µM unless noted. The gist of the method:
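Readout is yeast growth inhibition versus vehicle-treated controls, using a strain with cln2 and rad14 alterations exposed to compound.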

Test [5] in a line: NCI Yeast Anticancer Drug Screen. Data for the bub3 strain (AID 167). As to conditions: S. cerevisiae bub3 mutant strain, active compounds read high; at 50.0 µM unless noted. The method, boiled down: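 Part of a panel of yeast mutants defective in DNA damage repair or cell cycle regulation. Each strain is grown with compound, and inhibition is calculated relative to solvent-treated cultures.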

A short description of test [6]: NCI Yeast Anticancer Drug Screen. Data for the mlh1 rad18 strain (AID 175). As to conditions: S. cerevisiae mlh1 rad18 strain growth inhibition, active compounds read high; at 50.0 µM unless noted. The method, boiled down:
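Genetically defined yeast (DNA repair-deficient) exposed to compounds; growth inhibition determined relative to vehicle.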

Values joined by “and” are separate entries in the source; they are usually repeats but may differ in a detail not shown here. Equal values may be shown once. Compounds without any hit were thinned out: in the full panel of roughly 79,000, 15% have a hit. Unmarked numbers belong to inactive results. Active and inactive are the calls of the source. Rule as the data show it: active = growth inhibition above about 70%; inactive = the rest.

`N=C(N)SCCCCCSC(=N)N`: the growth inhibition in test [1] is 4.05%; in test [2], -12.2%; in test [3], -4.9%; in test [4], -3.15%; in test [5], -6.35%; in test [6], 12.8%.

`CCOC(=O)CSC#N`: the growth inhibition in test [1] is -2.05%; in test [2], -0.85%; in test [3] it was 1.35%; in test [4], 7.4%; in test [5] it was 21.2%; in test [6], 2.9%.

For `COc1cc(O)c2c(=O)cc(-c3ccc(O)cc3O)oc2c1CC=C(C)C`, the growth inhibition was 43.5% in test [1]; 0.4% in test [2]; -0.25% in test [3]; 17.7% in test [4]; -2.8% in test [5]; -20.5% in test [6].

In the case of `CCCN(CCC)C(=O)c1ccccc1C`, the growth inhibition in test [1] was 9.5%; in test [2] it was -2%; in test [3] it was 6.65%; in test [4], -14.1%; in test [5], 18.4%; in test [6], 2.9%.

Regarding `COC(=O)/C(=C(\C)NC(C)=O)c1c(C(=O)OC)[nH]c2ccccc12`, the growth inhibition in test [1] is -6.85%; in test [2], -12.5%; in test [3] it was -9.15%; in test [4] it was 4.15%; in test [5], -3%; in test [6], -111%.

Turning to `CCCC(=O)NC(Nc1ccc(S(=O)(=O)Nc2cc(C)on2)cc1)(C(=O)OCC)C(F)(F)F` (stereo unspecified), the growth inhibition in test [1] was 32.8%; in test [2] it was -18.9%; in test [3], 4.75%; in test [4], 18.1%; in test [5], -14.4%; in test [6], -40.8%.

Take `OCCNc1ncnc2c1ncn2C1OC(CO)C(O)C1O` (stereo unspecified): the growth inhibition in test [1] was 6.3%; in test [2], 5.25%; in test [3], -12.3%; in test [4] it was -23.9%; in test [5], -20%; in test [6], 22%.

As for `Cc1ccc(C(C)C)cc1NC(=O)c1ccc([N+](=O)[O-])cc1`, the growth inhibition is -5.15% in test [1]; 16.4% in test [2]; 16.9% in test [3]; -5.8% in test [4]; 2.6% in test [5]; 21.6% in test [6].

For `OCCCCC1CCCc2ccccc21` (stereo unspecified), the growth inhibition in test [1] was 17.3%; in test [2], 16.1%; in test [3], 3.15%; in test [4] it was -4.55%; in test [5] it was -1.85%; in test [6], -3.45%.

Regarding `Cc1cc(N(CCCCl)CCCCl)ccc1C=Nc1cc(Cl)c(O)c(Cl)c1`, the growth inhibition in test [1] was 71.8% (active); in test [2], 6.15%; in test [3] it was 84.8% (active); in test [4] it was -13.9%; in test [5], 53%; in test [6], 57.2%.

On to `CCCCCCCCCCCCCCCCCCOC(=O)CC(C)=O`, for which the growth inhibition in test [1] was -2.75%; in test [2], -4.55%; in test [3] it was -12.2%; in test [4], -5%; in test [5], -9.2%; in test [6] it was 3.95%.

For `Nc1nc(N)c2[nH]cnc2n1`, the growth inhibition in test [1] is 0.6% and 18.9%; in test [2], -1.5% and -3.95%; in test [3], 3.65% and -1.85%; in test [4] it was 10.7% and -30.4%; in test [5] it was 0.6% and -16.6%; in test [6], -43.9% and 1.2%.

Regarding `OCC(O)COc1ccc(F)cc1` (stereo unspecified), the growth inhibition in test [1] is 19.7%; in test [2], -16.2%; in test [3], -0.15%; in test [4] it was 4.55%; in test [5] it was -6.25%; in test [6], -12.1%.

`CCCCCCCC[Si](c1ccccc1)(c1ccccc1)c1ccccc1`: the growth inhibition in test [1] was 3.15%; in test [2], 22%; in test [3] it was 3.85%; in test [4], -9.8%; in test [5], -2.2%; in test [6], 10.4%.

For `C/C=C/C#C/C=C1/C=CC(=O)O1`, the growth inhibition in test [1] is -5.95%; in test [2] it was -1.35%; in test [3] it was -7.2%; in test [4], 37.1%; in test [5], 34.2%; in test [6], 10.1%.

Regarding `CC1CC[N+](C)(CC(=O)c2ccc(-c3ccc(C(=O)C[N+]4(C)CCC(C)CC4)cc3)cc2)CC1` (stereo unspecified), the growth inhibition in test [1] was -8.2%; in test [2] it was 1.4%; in test [3], -12.7%; in test [4], 22.9%; in test [5] it was -3.15%; in test [6], -10.2%.

For `O=C(O)c1ccccc1-c1ccccc1`, the growth inhibition was -19.2% in test [1]; -36.1% in test [2]; -12.4% in test [3]; 4.3% in test [4]; -15.3% in test [5]; -1.9% in test [6].

Regarding `CC(=O)OC1CCC(C(C)(C)C)CC1` (stereo unspecified), the growth inhibition in test [1] is -12.8%; in test [2], -41%; in test [3], -19.2%; in test [4] it was 2.5%; in test [5], -28.2%; in test [6], -15.8%.

On to `CCCCN(CCCC)C(=O)c1cccc(C)c1`, for which the growth inhibition is 13.7% in test [1]; 8.1% in test [2]; 4.1% in test [3]; -16.4% in test [4]; 53.2% in test [5]; 14.1% in test [6].

Consider `CC(C)c1cc(C(C)C)c(S(=O)(=O)N/N=C2\C=CCC(C)(C)C2)c(C(C)C)c1`, for which the growth inhibition in test [1] was 41.1%; in test [2] it was 5.05%; in test [3], 24.1%; in test [4] it was -47.4%; in test [5], -4.7%; in test [6], 18.9%.

In the case of `Nc1ccc(S(=O)(=O)CCS(=O)(=O)c2ccc(N)cc2)cc1`, the growth inhibition in test [1] was 5.65%; in test [2], -4.5%; in test [3], 0.55%; in test [4], -25.1%; in test [5], 4.45%; in test [6], 0.8%.

Values taken from PubChem BioAssay (NCI).
